Hits are enriched below; roughly 9% of the tested compounds scored in any of these assays.
Lamin A splicing = qHTS Assay for Modulators of Lamin A Splicing | HeLa LMNA splicing GFP/RFP minigene ratio, 48 h | Potency, µM (top dose mostly 46.1 µM), inactives show top-dose ratio change, negative = inhibition, actives largely listed as inhibitors | hit rate 0.01% among 200,000; active = well fitted inhibition curve with a large enough effect in the signal ratio, with a control signal flat, not every such curve was filed as active; inconclusive = small, poorly fitted or top-dose-only effect, or effect the other way, or a change in a side signal; the % refers to the signal ratio; note: % is set by controls: 0 for no effect and ±100 for the full control effect
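S3 HeLa stable clones carrying a lamin A-EGFP splicing minigene plus DsRed2 were seeded at 600 cells/well in Opti-MEM with 2% FBS, pin-dosed and incubated 48 h at 37°C. Acumen cytometry (488 nm) gave the GFP/RFP total-intensity ratio.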
HttQ103 aggreg = qHTS Multiplex Assay to Identify Dual Action Probes in a Cell Model of Huntington: Aggregate Formation (GFP). Potency, µM (top dose mostly 46.1 µM), inactives show top-dose activity change, negative = inhibition, hits mostly inhibitors. hit rate 1.1% among 220,000. PC12 HttQ103-GFP aggregates, Acumen cytometry, 40 h; note: % is set by controls: 0 for no effect and ±100 for the full control effect; nearly all actives have a fitted effect of over 60% in size
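Steps: seed 1500 PC12 HTTQ103-GFP cells/well; add tebufenozide, 100 nM final; add compound titration; add ATPLite reagent; quantify GFP aggregates by laser scanning cytometry.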
Luc counter = Counterscreen for Luciferase (Kinase-Glo TM) Inhibition; Luciferin 4-monooxygenase (Photuris pensylvanica), Q27757; Kinase-Glo luciferase, ATP luminescence, 8 min; Potency, µM (titrated, usually from 38.3 µM), for the others: top-dose activity change, negative = inhibition, hits mostly inhibitors; hit rate 0.28% among 200,000; AID 1379, 2008; note: % is set by controls: 0 for no effect and ±100 for the full control effect; nearly all actives have a fitted effect of over 60% in size
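Compound is pinned into ATP-containing buffer (10 uM ATP, imidazole pH 7.2, 7 mM MgCl2). Kinase-Glo luciferase reagent is then added. Light output is recorded following an 8-min room-temperature incubation.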
HTT cytoprotect = qHTS Multiplex Assay to Identify Dual Action Probes in a Cell Model of Huntington: Cytoprotection (ATP); PC12 HTT-Q103 induced, cytoprotection, ATP luminescence, 40 h; Potency, µM (titrated, usually from 56.4 µM), inactives show cytoprotection (ATP increase), hits mostly activators; hit rate 0.14% among 230,000; note: % of control where 0% means no effect; nearly all actives have a fitted effect of over 45% in size
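Quantitative HTS on tebufenozide-induced (100 nM) PC12 cells expressing HTTQ103 exon 1–GFP; compounds tested as a concentration series; survival measured via cellular ATP.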
ALDH1A1 block = qHTS Assay for Inhibitors of Aldehyde Dehydrogenase 1 (ALDH1A1) | Aldehyde dehydrogenase 1A1 (Homo sapiens), P00352 | Purified ALDH1A1, NADH fluorescence, propionaldehyde substrate | Potency, µM (highest dose often 75.3 µM), inactives show at the highest dose activity, negative = inhibition, hits mostly inhibitors | hit rate 7.3% among 220,000; active = well fitted inhibition curve with a large enough effect, not every such curve was filed as active; inconclusive = small, poorly fitted or top-dose-only effect, or another doubt; inactive = no such curve, though single readings can be large or run the other way;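 note: plate controls were no enzyme wells and a reference inhibitor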
HPGD inh = qHTS Assay for Inhibitors of HPGD (15-Hydroxyprostaglandin Dehydrogenase); AID 894, 2007; purified HPGD, NADH fluorescence kinetic, PGE2 substrate; hit rate 4.3% among 150,000; 15-hydroxyprostaglandin dehydrogenase [NAD(+)] (Homo sapiens), P15428; Potency, µM, without a hit: at the top dose activity change, negative = inhibition, most hits filed as inhibitors; active = well fitted inhibition curve with a large enough effect, not every such curve was filed as active; inconclusive = small, poorly fitted or top-dose-only effect, or another doubt; inactive = no such curve, though single readings can be large or run the other way; note: % is set by controls: 0 for no effect and ±100 for the full control effect
Target sequence (P15428 whole entry, looked up): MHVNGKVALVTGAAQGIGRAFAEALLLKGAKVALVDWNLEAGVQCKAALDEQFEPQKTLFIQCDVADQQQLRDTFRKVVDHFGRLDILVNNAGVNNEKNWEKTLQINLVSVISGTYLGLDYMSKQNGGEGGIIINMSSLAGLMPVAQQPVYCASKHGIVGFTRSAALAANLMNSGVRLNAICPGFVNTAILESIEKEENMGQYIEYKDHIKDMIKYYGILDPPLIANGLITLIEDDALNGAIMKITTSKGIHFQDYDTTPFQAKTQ
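20 nM HPGD preincubated 15 min at room temperature with compound in 50 mM Tris-HCl pH 8, 0.01% Tween 20. Started with 1 mM NAD+ and 30 uM prostaglandin E2; NADH fluorescence (360/450 nm) read 5 times over 30-s intervals, last minus first.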
* = called active by the depositor; [ ] = another dose, or the depositor's remark. Unless noted, calls come from the whole dose curve; as a rule, active = well fitted curve in the direction sought with a large enough effect; inconclusive = small, poorly fitted or top-dose-only effect, or another doubt; inactive = no such curve, though single readings can be large; an effect the other way counts as inactive or inconclusive. Potency is the fitted concentration of half-maximal effect.

For Cc1onc(-c2ccccc2Cl)c1C(=O)NCc1ccc(N2CCCC2=O)cc1 the results were Lamin A splicing 4%, HttQ103 aggreg 0%, Luc counter 3%, HTT cytoprotect -12%[0.074 µM], ALDH1A1 block -7% and HPGD inh -5%.
For COc1ccc(Nc2ncc(C#N)c(N)n2)c(OC)c1 the results were HttQ103 aggreg -1%[9.22 µM] and HTT cytoprotect 34%[10 µM].
Screening C(=C1/CCCC2=C1Nc1ncnn1C2c1ccccc1)/c1ccccc1 (stereo not given) returned Lamin A splicing inconclusive, HttQ103 aggreg 21%, Luc counter -1%, HTT cytoprotect inconclusive, ALDH1A1 block 5% and HPGD inh 25µM*.
COc1cc(C(C)=O)ccc1OCC(O)CN1CCN(S(=O)(=O)c2ccccc2)CC1 (stereo not given) was read as Lamin A splicing 3%, HttQ103 aggreg 6%, Luc counter 6%, HTT cytoprotect -5%, ALDH1A1 block 28µM* and HPGD inh -9%.
For COc1ccc(Cl)cc1NS(=O)(=O)c1ccc(S(=O)(=O)N2CCCC2)cc1 the results were Lamin A splicing inconclusive, HttQ103 aggreg -27%, Luc counter 1%, HTT cytoprotect -18%[10 µM], ALDH1A1 block 28µM* and HPGD inh -7%.
COc1cc(C(=O)N/N=C/c2sc(=O)n(-c3ccccc3)c2Cl)cc(OC)c1OC was read as Lamin A splicing -24%, HttQ103 aggreg inconclusive, Luc counter 3%, HTT cytoprotect -8%[10 µM], ALDH1A1 block inconclusive and HPGD inh -1%.
Screening CCOC(=O)c1c(C)[nH]c(C)c1C(=O)CSc1nc2ccccc2c(=O)n1-c1ccc(F)cc1 returned Lamin A splicing inconclusive, HttQ103 aggreg inconclusive, Luc counter -1%, HTT cytoprotect -108% and ALDH1A1 block -11%.
For C#CCN1C(=O)C(O)(CC(=O)/C=C/c2ccco2)c2ccccc21 (stereo not given) the results were Lamin A splicing inconclusive, HttQ103 aggreg -2%, Luc counter 0%, HTT cytoprotect -26% and ALDH1A1 block 1.6µM*.
Screening CCCCNC(=O)c1ccc2c(c1)ncn2C1CCCC1 returned Lamin A splicing 4%, HttQ103 aggreg 0%, Luc counter -2%, HTT cytoprotect -28%, ALDH1A1 block -5% and HPGD inh 8.9µM*.
For O=C(CCNc1ccc(F)cc1)c1cccc([N+](=O)[O-])c1 the results were Lamin A splicing -19%, HttQ103 aggreg -14%, Luc counter 10%, HTT cytoprotect 5%[10 µM], ALDH1A1 block 0.22µM* and HPGD inh 4%.
`Cc1cccc(-n2c(C)cc(/C=C3\C(=N)N4N=C(CC(C)C)SC4=NC3=O)c2C)c1` gave Lamin A splicing 13%, HttQ103 aggreg -15%, Luc counter -4%, HTT cytoprotect 5%[10 µM], ALDH1A1 block inconclusive and HPGD inh inconclusive.
Screening O=C1NCCCN1Cc1ccc(F)cc1Cl returned Lamin A splicing -2%, HttQ103 aggreg 6%, Luc counter -5%, HTT cytoprotect -12%[0.074 µM], ALDH1A1 block 4.5µM* and HPGD inh -20%.
Screening CCOC(=O)c1[nH]c(C)c(C(=O)NCCCOC(C)C)c1C returned Lamin A splicing -8%, HttQ103 aggreg -3%, Luc counter 2%, HTT cytoprotect 10%[10 µM], ALDH1A1 block 3% and HPGD inh -12%.
`Cn1cnnc1SCC(=O)Nc1ccc2nc(SCc3ccccc3Cl)sc2c1` gave Lamin A splicing -12%, HttQ103 aggreg -12%, Luc counter -3%, HTT cytoprotect -14%[10 µM], ALDH1A1 block 25µM* and HPGD inh -19%.
For COc1cc(OC)cc(C(=O)NCc2ccc3[nH]c(C)cc3c2)c1 the results were HttQ103 aggreg inconclusive, Luc counter 0% and ALDH1A1 block inconclusive.
